Source: PubChem (National Center for Advancing Translational Sciences (NCATS))
In the library only some 8.6% were active in any assay of this set; here they are far more common.
Lassa entry: qHTS for Inhibitors of binding or entry into cells for Lassa Virus; Lassa virus pseudotyped entry inhibition, cell-based qHTS; AID 720533, 2013; Potency, µM (top dose mostly 49.2 µM), hits mostly inhibitors; hit rate 4.1% among 18,000
MARV entry inh: qHTS for Inhibitors of binding or entry into cells for Marburg Virus; Marburg virus pseudotype entry/binding inhibition, cell-based; Potency, µM (highest dose often 49.2 µM), hits mostly inhibitors; hit rate 6.5% among 18,000
A number is an active result; - = inactive; ? = inconclusive; . = not tested or not shown; ! = not confirmed by another sample; [ ] = dose if it differs, or a comment. Calls come from the whole dose curve; tested in HEK293 cells.

SMILES | Lassa entry | MARV entry inh
CN1[C@H]2CC[C@@H]1[C@@H](C(=O)O)[C@@H](OC(=O)c1ccccc1)C2 | - | -
C[C@@H]1[C@@H](c2ccccc2)Oc2c(Cl)cccc2S(=O)(=O)N1Cc1ccc(F)cc1F | - | -
O=c1c(-c2ccccc2)c1-c1ccccc1 | 7.08µM | 14.1µM
CN1CCN(c2cc3c(cc2F)c(=O)c(C(=O)O)cn3-c2ccc(F)cc2)CC1 | - | -
C=CCc1cccc(/C=N/NC(=O)CN2CCN(Cc3ccccc3)CC2)c1O | 12.6µM | ?
CC1(C)CC(=O)C2=C(C1)O[C@@]1(CCCCN3C(=O)c4ccccc4C3=O)Cc3c(ccc4ccccc34)[C@H]2O1 | -[8.59 µM] | -[8.59 µM]
C[C@]12O[C@H]1[C@@H](O)C(Br)=C(CO)[C@H]2O | - | -
CSCC[C@H](NC(=O)[C@H](CO)NC(=O)[C@H](Cc1ccc(O)cc1)NC(=O)[C@@H](N)CO)C(=O)N[C@@H](CCC(=O)O)C(=O)N[C@@H](Cc1cnc[nH]1)C(=O)N[C@@H](Cc1ccccc1)C(=O)N[C@@H](CCCNC(=N)N)C(=O)N[C@@H](Cc1c[nH]c2ccccc12)C(=O)NCC(=O)N[C@@H](CCCCN)C(=O)N1CCC[C@H]1C(=O)N[C@H](C(=O)NCC(=O)N[C@@H](CCCCN)C(=O)N[C@@H](CCCCN)C(=O)N[C@@H](CCCNC(=N)N)C(=O)N[C@@H](CCCNC(=N)N)C(=O)N1CCC[C@H]1C(=O)N[C@H](C(=O)N[C@@H](CCCCN)C(=O)N[C@H](C(=O)N[C@@H](Cc1ccc(O)cc1)C(=O)N1CCC[C@H]1C(=O)N[C@@H](CC(N)=O)C(=O)NCC(=O)N[C@@H](C)C(=O)N[C@@H](CCC(=O)O)C(=O)N[C@@H](CC(=O)O)C(=O)N[C@@H](CCC(=O)O)C(=O)N[C@@H](CO)C(=O)N[C@@H](C)C(=O)N[C@@H](CCC(=O)O)C(=O)N[C@@H](C)C(=O)N[C@@H](Cc1ccccc1)C(=O)N1CCC[C@H]1C(=O)N[C@@H](CC(C)C)C(=O)N[C@@H](CCC(=O)O)C(=O)N[C@@H](Cc1ccccc1)C(=O)O)C(C)C)C(C)C)C(C)C | - | -
O=C(/C=C/c1ccc(O)cc1)c1cccs1 | - | -
O=C1C[C@@H](c2ccccc2)[C@H](c2ccc(Br)cc2)O1 | -[8.59 µM] | -[8.59 µM]
CNc1ccc2oc(C[C@@H]3OC4(CC[C@@H]3C)O[C@H](C(C)C(=O)c3ccc[nH]3)[C@H](C)C[C@H]4C)nc2c1C(=O)O (stereo partly drawn) | ? | 5.6µM
O=C(O)c1cc(O)c2c(c1)C(=O)c1cccc(O)c1C2=O | - | 13µM
CSc1ccccc1C(=O)NCC1Cc2cc(F)cc(-c3cnccn3)c2O1 (stereo not drawn) | - | -
COc1ccc(CN2CCCC(c3nc(-c4ccncc4)ncc3-c3ccccc3)C2)c(OC)c1OC (stereo not drawn) | - | ?
CCCCCCCCCCCC1=C(O)C(=O)C=C(O)C1=O | 28.2µM! | -
CSC[C@H]1CN(CCc2ccccc2)C(=O)[C@H]1CC(=O)Nc1ccccc1 | - | -
COc1ccccc1N1CCN(CCCCNC(=O)c2ccc3ccccc3c2)CC1 | - | -
CC(=O)OC1CC[C@@]2(C)C3CC[C@@]4(C)C(CC5O[C@@]6(CCC(C)CO6)C(C)C54)C3CC[C@@H]2C1 (stereo partly drawn) | - | -
COC(=O)[C@H]1CC=C[C@H]2CCN(Cc3ccc(Cl)c(Cl)c3)C(=O)[C@@H]12 | - | -
C=C(CCN1C=C(C(=O)OCC)C(c2ccccc2)NC1=O)c1ccccc1 (stereo not drawn) | -[8.59 µM] | ?
COc1ccc(C=CC2=C[C@]3(C)C[C@]2(C)[C@H](c2ccc(OC)cc2)CC3=O)cc1 | -[8.59 µM] | -[8.59 µM]
COc1cc2ncn(-c3cc(OCCc4ccccc4)c(C(N)=O)s3)c2cc1OC | 7.9µM | ?
C=C(C(C)=O)C(O)c1cccc(Br)c1 (stereo not drawn) | - | -
Cc1cccc([C@H]2[C@@H]3C=CCC[C@@]3(C)C(=O)N2Cc2ccccc2)c1 | - | -
COc1ccc(C[C@H]2NC[C@H](O)[C@H]2OC(C)=O)cc1 | 3.5e-05µM | ?
SMILES | Lassa entry | MARV entry inh
C/C(=C\C(=O)OCCCCCCCCC(=O)O)C[C@@H]1OCC(C[C@H]2O[C@H]2[C@@H](C)[C@H](C)O)[C@@H](O)[C@H]1O (stereo partly drawn) | - | -
C[C@@H](NCCCc1cccc(C(F)(F)F)c1)c1cccc2ccccc12 | 16µM | 6.3µM
C=CCN=C1NC(c2cccc(C(F)(F)F)c2)C(C(=O)OC)=C(C)N1CC (stereo not drawn) | -[8.59 µM] | -[8.59 µM]
C[C@H]1CCC/C=C/[C@@H]2C[C@H](O)C[C@H]2[C@H](O)/C=C/C(=O)O1 | 1.1µM | 1.1µM
COC(=O)C1=C(C)N(Cc2ccccc2)C(=NCc2ccccc2)NC1c1ccccc1 (stereo not drawn) | -[8.59 µM] | ?
COc1cc2c(N3CCN(C(=O)Nc4ccc(OC(C)C)cc4)CC3)ncnc2cc1OCCCN1CCCCC1 | ? | 8.91µM
C[C@@H](ON=C1[C@H]2CCn3c(=O)n(-c4ccccc4)c(=O)n3[C@@H]2[C@H](O)[C@@H]2O[C@H]12)c1cn([C@H](CO)Cc2ccccc2)nn1 | . | -[8.59 µM]
CN(C(Cc1ccc(OS(=O)(=O)c2cccc3cnccc23)cc1)C(=O)N1CCN(c2ccccc2)CC1)S(=O)(=O)c1cccc2cnccc12 (stereo not drawn) | 10µM | ?
O=c1oc2cc(O)ccc2cc1-c1ccc2c(c1)OCCO2 | - | -
CC[C@H](C)[C@H](NC(=O)[C@H](Cc1ccc(O)cc1)NC(=O)[C@@H](NC(=O)[C@H](CCCN=C(N)N)NC(=O)[C@@H](N)CC(=O)O)C(C)C)C(=O)N[C@@H](Cc1cnc[nH]1)C(=O)N1CCC[C@H]1C(=O)N[C@@H](Cc1ccccc1)C(=O)N[C@@H](Cc1cnc[nH]1)C(=O)N[C@@H](CC(C)C)C(=O)O | - | -
Cc1nc(Nc2ncc(C(=O)Nc3c(C)cccc3Cl)s2)cc(N2CCN(CCO)CC2)n1 | ? | 13µM
CCCCCCCCCCCCCCCC[n+]1ccccc1 | 22µM | 13µM
COC(=O)[C@H]1O[C@@H](c2cc(OC)c(C)c(OC)c2OCc2ccccc2)[C@H](C)[C@H]2O[C@@]12C | - | -
O=C1CCCC2=C1[C@H]1O[C@](c3ccsc3)(Cc3c1ccc1ccccc31)O2 | -[8.59 µM] | -[8.59 µM]
Clc1ccc(-n2cccc2CN2CCOc3ccc(CN4CCOCC4)cc3C2)nc1 | - | ?
